In PubChem BioAssay AID1645857 (Buhrlage Lab, Dana-Farber Cancer Institute and Novartis …, 2021):
In all, about 47,000 compounds went through this assay and about 1,400 (3%) were called active. This is one part of a sample in which actives are shown more often than they occur. No stated cut-off is given here; in the data, active means inhibition above about 30%; inactive means the rest.

Target: Ubiquitin carboxyl-terminal hydrolase 28 (Homo sapiens) (UniProt Q96RU2)
Assay: inhibitors of human USP28 deubiquitinase (AID 1645857)
Settings: purified USP28, Ub-rhodamine cleavage fluorescence, 30 min; at 25 µM; active compounds read high

Chain of Ubiquitin carboxyl-terminal hydrolase 28 (Homo sapiens) (Q96RU2 whole entry, looked up): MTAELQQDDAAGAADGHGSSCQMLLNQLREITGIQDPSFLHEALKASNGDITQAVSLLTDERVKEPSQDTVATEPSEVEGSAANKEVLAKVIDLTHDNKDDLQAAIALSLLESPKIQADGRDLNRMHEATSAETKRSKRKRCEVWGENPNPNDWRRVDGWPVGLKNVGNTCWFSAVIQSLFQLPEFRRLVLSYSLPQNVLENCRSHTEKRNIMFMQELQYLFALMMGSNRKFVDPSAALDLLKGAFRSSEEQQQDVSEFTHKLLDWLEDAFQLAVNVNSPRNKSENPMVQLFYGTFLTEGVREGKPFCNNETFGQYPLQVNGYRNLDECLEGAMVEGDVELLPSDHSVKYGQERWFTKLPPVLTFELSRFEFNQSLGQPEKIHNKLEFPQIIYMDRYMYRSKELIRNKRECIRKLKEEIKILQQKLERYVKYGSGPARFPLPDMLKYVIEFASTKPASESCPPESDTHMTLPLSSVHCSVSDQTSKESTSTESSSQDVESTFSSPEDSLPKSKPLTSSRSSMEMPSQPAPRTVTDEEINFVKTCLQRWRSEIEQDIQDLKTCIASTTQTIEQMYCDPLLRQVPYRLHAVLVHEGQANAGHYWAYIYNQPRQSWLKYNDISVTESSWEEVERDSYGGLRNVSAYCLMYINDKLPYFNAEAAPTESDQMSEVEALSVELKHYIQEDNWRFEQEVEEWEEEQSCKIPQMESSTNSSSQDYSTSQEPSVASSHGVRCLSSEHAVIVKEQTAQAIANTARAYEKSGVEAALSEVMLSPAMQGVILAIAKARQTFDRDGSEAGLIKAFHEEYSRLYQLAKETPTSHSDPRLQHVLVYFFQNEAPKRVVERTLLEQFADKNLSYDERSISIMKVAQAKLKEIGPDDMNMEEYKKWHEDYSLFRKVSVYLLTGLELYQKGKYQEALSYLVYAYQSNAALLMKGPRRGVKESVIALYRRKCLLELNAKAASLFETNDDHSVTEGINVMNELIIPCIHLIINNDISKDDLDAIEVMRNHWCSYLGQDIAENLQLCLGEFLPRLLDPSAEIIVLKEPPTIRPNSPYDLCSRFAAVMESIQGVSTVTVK

Row | Compound | inhibition
1 | COc1cc(N2CC[C@@H]3[C@@H]2CCN3Cc2cccnc2)ncn1 | -13.3% (inactive)
2 | O=C(CCCn1c(=O)[nH]c2cc(Cl)ccc2c1=O)N1CCC2(CC1)OCCO2 | 15% (inactive)
3 | CC(C)(C)n1cc(C(=O)NCC(=O)Nc2ccc(Br)cc2)cn1 | 1.73% (inactive)
4 | O=C1CSC(c2ccc(F)cc2)c2c(-c3ccccc3)nn(-c3ccccc3)c2N1 (stereo not given) | 35.2% (active)
5 | Cc1noc(C)c1CN1CCO[C@H]2C(Cn3cccn3)CC[C@@H]21 (stereo not given in full) | -2.14% (inactive)
